High-throughput results: PubChem, National Center for Advancing Translational Sciences (NCATS)
An excerpt weighted towards active compounds, which were near 2.4% of everything screened.
FEN1 inhibitor = inhibitors of human flap endonuclease 1. AID 588795. Potency, µM (titrated, usually from 114 µM), hits mostly inhibitors. P39748. Recombinant FEN1 flap cleavage, fluorescence, 15 min. hit rate 0.35% among 390,000; further: nearly all actives have a fitted effect of over 65% in size
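Read-out was taken twice, immediately and after 15 min, following addition of 50 nM substrate to 10 nM FEN1 that had sat with test compound for 15 min at room temperature. Curves came from a four-parameter Hill model.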
Pol beta inh = DNA polymerase beta (human) inhibition | P06746 | Pol beta primer extension/strand displacement, fluorescence kinetic | Potency, µM (titrated, usually from 114 µM), actives largely listed as inhibitors | hit rate 1.3% among 340,000 | AID 485314
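10 nM enzyme + cpd, 15 min RT; start with substrate 50 nM final; read 0 min and after 10 min RT. Corrected, normalized data; 4-parameter Hill curve fit.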
POLK inh = DNA polymerase kappa (human) inhibition | purified Pol kappa, fluorescent DNA synthesis assay, 10 min | Potency, µM (series often up to 107 µM), most hits filed as inhibitors | hit rate 0.53% among 400,000 | AID 588579
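Kinetic fluorescence readout at 0 and 10 min followed reaction start with substrate at 50 nM final. Beforehand, enzyme (10 nM Pol kappa) stood 15 min with compound at room temperature; buffer-only wells were negative controls.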
POLH inh = blocks human DNA polymerase eta activity; Q9Y253; recombinant Pol eta, fluorescent DNA replication assay; Potency, µM (series often up to 114 µM), usual class: inhibitors; hit rate 1.2% among 390,000
Target sequence (Q9Y253 whole entry, looked up): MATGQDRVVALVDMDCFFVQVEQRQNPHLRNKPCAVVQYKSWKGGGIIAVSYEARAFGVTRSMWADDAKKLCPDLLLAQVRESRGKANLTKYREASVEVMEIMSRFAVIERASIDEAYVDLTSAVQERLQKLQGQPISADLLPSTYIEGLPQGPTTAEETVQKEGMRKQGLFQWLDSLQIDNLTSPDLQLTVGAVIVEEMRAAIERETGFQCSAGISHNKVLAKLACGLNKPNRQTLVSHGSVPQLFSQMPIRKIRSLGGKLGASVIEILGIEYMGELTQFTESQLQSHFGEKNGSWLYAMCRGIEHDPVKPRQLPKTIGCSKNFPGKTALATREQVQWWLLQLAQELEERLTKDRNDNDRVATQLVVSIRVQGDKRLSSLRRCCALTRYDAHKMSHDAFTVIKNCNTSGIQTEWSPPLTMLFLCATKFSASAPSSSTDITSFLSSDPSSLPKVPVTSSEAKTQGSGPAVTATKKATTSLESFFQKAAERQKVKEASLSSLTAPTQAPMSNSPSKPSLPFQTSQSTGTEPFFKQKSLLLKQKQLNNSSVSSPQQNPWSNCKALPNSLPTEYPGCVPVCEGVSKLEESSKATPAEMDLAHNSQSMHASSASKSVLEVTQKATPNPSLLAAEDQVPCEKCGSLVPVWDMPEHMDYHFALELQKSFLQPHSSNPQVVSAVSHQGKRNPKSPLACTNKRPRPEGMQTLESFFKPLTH
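Pol eta (10 nM) was preincubated with compounds for 15 min at room temperature, after which fluorescent replication substrate (50 nM final) was added to start the reaction. Fluorescence was read kinetically at 0 and 10 min.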
WRN inhibitor = blocks human WRN helicase; Q14191; WRN helicase unwinding, fluorescent forked duplex, kinetic; Potency, µM (doses to about 114 µM), usual class: inhibitors; hit rate 0.46% among 360,000; AID 651768; further: nearly all actives have a fitted effect of over 55% in size
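Kinetic red-fluorescence monitoring (525/598 nm) tracks WRN helicase activity after 100 nM fluorophore-quencher forked duplex and 2 mM ATP are added to 20 nM enzyme pretreated 15 min at room temperature with compound.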
Pol iota inh = DNA polymerase iota (human) inhibition | Q9UNA4 | Pol iota fluorescent replication assay, 10 min | Potency, µM (series often up to 115 µM), hits mostly inhibitors | hit rate 1% among 390,000 | AID 588590
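Pol iota at 10 nM preincubated 15 min with compounds at room temperature; reaction started with fluorescent substrate, 50 nM final. Fluorescence read kinetically at 0 and 10 min; buffer-only wells as negative control.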
A number is an active result; - = inactive; ? = inconclusive; . = not tested or not shown; [ ] = remark or other dose. The call rests on the fitted dose curve; in most records, active means well fitted curve in the direction sought with a large enough effect; inconclusive means small, poorly fitted or top-dose-only effect, or another doubt; inactive means no such curve, though single readings can be large; an effect the other way counts as inactive or inconclusive.

SMILES	FEN1 inhibitor	Pol beta inh	POLK inh	POLH inh	WRN inhibitor	Pol iota inh
O=C(C[n+]1ccccc1Cl)c1cccc([N+](=O)[O-])c1	-	.	-	.	.	-
O=C(NC1CC1)C1CCN(S(=O)(=O)c2cc(Cl)ccc2Cl)CC1	-	-	-	-	-	-
CC(C)=CC(=O)OCC(=O)Nc1ncc(Cl)c(C)c1Cl	-	40µM	?	79µM	?	?
CCC(CO)Oc1cc(NCc2ccccc2)c2ncn(C(C)C)c2c1 (configuration not stated)	-	.	-	-	-[11.6 µM]	18µM
Cc1[nH]c2ccccc2c1C(=O)COC(=O)C1CC(=O)N(Cc2ccco2)C1 (configuration not stated)	-	-	-	-	-	-
COc1ccc(CCn2c(C)nc3c(c(=O)c4ccccc4n3C)c2=O)cc1	50.1µM	-	-	-	-	-
O=C1SC(c2ccccc2)=N/C1=C/c1ccco1	-	-	-	-	-	-
O=C(Cc1cccs1)Nc1ccc(N2CCOCC2)cc1	-	25.1µM	-	25.1µM	-	?
O=C(O)CC/C(=C\c1ccc(N2CCOCC2)c([N+](=O)[O-])c1)c1nc2ccccc2s1	-	-	-	-	-	-
Cc1ccc(C(=O)NNC(=O)c2ccc3ccccc3c2)cc1	-	.	-	-	-	-
O=C1CSC(=S)N1/N=C/c1cc(Br)c(O)c(Br)c1	22µM	20µM	16µM	11µM	20µM	14µM
CC(C)Oc1ccc(CNC(=O)C2CCN(C(=O)N3CCOc4ccc(Cl)cc43)CC2)cc1	-	-	-	-	.	-
CCN(c1ccccc1)c1ncnc2c1cnn2-c1ccc(OC)cc1	?	-	-	-	.	-
O=C(N/N=C/c1ccc(-c2ccccc2[N+](=O)[O-])o1)c1cncc(Br)c1	-	-	-	-	-	-
O=C(Nc1nc(-c2ccco2)cs1)c1ccccc1	-	-	?	?	?	?
O=C(Nc1nnc(S(=O)(=O)N2CCc3ccccc32)s1)c1ccccc1Cl	-	-	-	-	.	-
CCn1c(=O)cc(OCC(=O)NCc2ccco2)c2ccccc21	-	45µM	-	?	-	?
Cc1ccc(OCCCCn2nnc3sc4c(c3c2=O)CCC(C)C4)cc1 (configuration not stated)	-	25µM	-	.	.	-
O=C1c2ccccc2-c2onc3c(Oc4ccccc4)cc(O)c1c23	.	35µM	.	.	.	.
O=C(O)c1ccc(N=C2SCC(=O)N2Cc2ccccc2)cc1	-	-	-	-	-	-
COC(=O)c1ccc(C(=O)OC)c(NC(=O)CSc2n[nH]c(N)n2)c1	-	.	-	-	-	-
Cc1ccccc1C(=O)N1CCC(C(=O)N2CCN(c3ncccn3)CC2)CC1	-	.	-	-	-	-
C#CCOCCOCCOCCNc1nc(N2CCN(C(=O)CCCCCCCCCCNC(=O)[C@H](CCCCN)n3cc(CCO)nn3)CC2)nc(N2CCN(C(=O)CCCCCCCCCCNC(=O)[C@H](CCCCN)n3cc(C[C@@H](C)CC)nn3)CC2)n1	28µM	.	-	79µM	50µM	?
Cc1cc(NC(=O)CS(=O)CC(=O)Nc2c(C)cccc2C)ccc1-n1cnnn1 (configuration not stated)	-	-	-	-	-	-
COc1ccccc1NC(=O)C1=C(C)Nc2nc(SCc3ccccc3Cl)nn2C1c1ccccn1 (configuration not stated)	-	-	-	-	.	-
SMILES	FEN1 inhibitor	Pol beta inh	POLK inh	POLH inh	WRN inhibitor	Pol iota inh
Cc1ccc(C2N3CC4(C)CN2CC(c2ccccc2)(C3)C4=O)cc1 (configuration not stated)	-	-	-	-	.	-
O=C(Nc1nc(-c2ccccn2)cs1)c1ccco1	-	?	-	?	-	-
CCOc1cc(C2NC(=O)c3c(sc4c3CCN(C)C4)N2)ccc1OC(=O)c1ccccc1Cl (configuration not stated)	89µM	-	-	-	.	?
O=C(Nc1ccc2nn(-c3ccccc3)nc2c1)c1ccc2c(c1)OCO2	-	39.8µM	-	?	-	-
O=C1C=Cc2cccc3ccc(O)c1c23	-	.	-	-	-	-
CSCC[C@H](NC(=O)[C@H](CC(C)C)NC(=O)[C@@H]1CCCN1C(=O)[C@H](Cc1ccccc1)NC(=O)[C@H](Cc1ccccc1)NC(=O)[C@@H]1CCC(=O)N1)C(N)=O	.	.	-	.	.	.
Cc1sc(-n2cccc2)c(C(=O)O)c1C	-	?	-	89µM	-	?
C[N+]1(C)CCC(=C2c3ccccc3CC(=O)c3sccc32)CC1	-	7.9µM	-	-	-[11.6 µM]	16µM
C=C(C(=O)O)c1ccc2ccccc2c1	-	.	?	.	.	79µM
O=C(N/N=C/c1cccnc1)c1cc2c(ccc3ccccc32)o1	?	11µM	-	?	-	?
COCCCNc1cc(C)nc2ccccc12	-	-	-	-	-	-
COc1ccc(S(=O)(=O)NCCC(=O)NC2CCCCC2C)cc1[N+](=O)[O-] (configuration not stated)	-	.	-	-	-[11.6 µM]	50µM
NCCCCCCCCCCNCCCN	.	.	-	.	.	.
Cc1ccc2c(c1)c1c3n2CCN(C(=O)c2ccc(C(F)(F)F)cc2)C3CCC1 (configuration not stated)	-	-	-	-	.	-
COc1cccc(CNC(=O)CCc2c(C)nc3c(c(C)nn3-c3ccc(C)c(C)c3)c2C)c1	-	-	-	-	.	-
O=c1c(Cl)c(Cl)cnn1Cc1nnc(-c2ccccc2Br)o1	-	40µM	-	79µM	-	?
Cc1cccc(N2CC(C(=O)Nc3nnc(SCc4ccccn4)s3)CC2=O)c1 (configuration not stated)	-	?	?	40µM	-	?
Cc1ccc(C)c(Cn2c(C3CC(=O)N(c4ccccc4C)C3)nc3ccccc32)c1 (configuration not stated)	-	-	-	-	.	-
O=C(O)c1cc(=O)c2c3nc4ccccc4oc-3cc(=O)c2[nH]1	?	.	10µM	.	.	?
O=C(CN1C(=O)S/C(=C\c2ccc(Cl)cc2)C1=O)NNC(=O)c1ccccc1O	-	50µM	-	?	?	?
O=C(CN1C(=O)C(=O)N(Cc2ccco2)C1=O)NC1CCCCC1	-	-	?	32µM	-[11.6 µM]	?
O=c1cc(CN2CCN(c3ccccc3)CC2)nc2scc(-c3ccccc3)n12	-	39.8µM	-	-	-	56.2µM
COc1ccc(-c2coc3cc(O)ccc3c2=O)c(O)c1O	.	.	1.8µM	.	.	.
O=C(O)Cn1cnc2scc(-c3cccs3)c2c1=O	-	20µM	-	20µM	-	?
O=C(CN1C(=O)COc2ccc(S(=O)(=O)Nc3ccccc3)cc21)NCc1ccccc1Cl	-	-	-	-	.	-
CCCn1c(SCC(=O)N2c3ccccc3Sc3ccccc32)nc2c1c(=O)n(C)c(=O)n2C	-	-	-	-	-	89µM
Cc1cc(N)c2cc(NC(=O)Nc3ccc4nc(C)cc(N)c4c3)ccc2n1	.	.	6.3µM	.	.	.
